Laboratory results: the supplement of paper PMC12350171
Where a name gives a salt, the structure may show the parent alone.

test system: Shigella flexneri; test: growth AUC normalised to DMSO control (fraction of control); higher = less growth inhibition, active = hit call of the paper; conditions: 20 µM;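 active = AUC significantly below DMSO controls by Student t-fit with adjusted P under 0.01; inactive = not significantly reduced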
Procedure, shortened: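 Pathogens passaged twice anaerobically were inoculated at a starting OD578 of 0.01 into pre-reduced mGAM plates with drug at 20 μM and 1% DMSO, sealed with breathable membranes. Haemophilus parainfluenzae medium was supplemented with hemin and NAD. OD578 was read hourly for 24 h, with three biological replicates. Growth-curve AUC was computed by the trapezoidal rule up to the exponential-to-stationary transition and normalised to DMSO controls on the same plate.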

Structure (SMILES)	growth AUC normalised to DMSO control
C[C@]12CC[C@@H]3c4ccc(OS(=O)(=O)O)cc4CC[C@H]3[C@@H]1CCC2=O [Estropipate piperazine salt]	0.974 (inactive)
CN(CCCCCCCCCCN(C)C(=O)Oc1cccc([N+](C)(C)C)c1)C(=O)Oc1cccc([N+](C)(C)C)c1 [Demecarium bromide]	1 (inactive)
O=C(OCC(O)CO)c1ccccc1Nc1ccnc2cc(Cl)ccc12 (stereo not drawn) [Glafenine hydrochloride]	0.938 (inactive)
NC(=O)c1cnccn1 [Pyrazinamide]	0.92 (inactive)
COCCOC(=O)C1=C(C)NC(C)=C(C(=O)OC(C)C)C1c1cccc([N+](=O)[O-])c1 (stereo not drawn) [Nimodipine]	0.939 (inactive)
Cn1c(=O)c2c(ncn2CCO)n(C)c1=O [Etofylline]	0.993 (inactive)
CCN(CCCc1ccccc1)CCCc1ccccc1 [Alverine citrate salt]	0.966 (inactive)
N=C(N)NC(=O)c1nc(Cl)c(N)nc1N [Amiloride hydrochloride dihydrate]	1.01 (inactive)
CC(=C(CCO)SSCC1CCCO1)N(C=O)Cc1cnc(C)nc1N (stereo in doubt) [Fursultiamine hydrochloride]	0.965 (inactive)
CC(=O)N[C@@H](CC(C)C)C(=O)O [N-Acetyl-L-leucine]	1.01 (inactive)
OCCN1CCN(CCCN2c3ccccc3C=Cc3ccccc32)CC1 [Opipramol dihydrochloride]	0.962 (inactive)
CC1(C)[C@@H](OC(=O)CCC(=O)O)CC[C@]2(C)[C@H]3C(=O)C=C4[C@@H]5C[C@@](C)(C(=O)O)CC[C@]5(C)CC[C@@]4(C)[C@]3(C)CC[C@@H]12 [Carbenoxolone disodium salt]	0.939 (inactive)
CC(=O)O[C@]1(C(C)=O)CC[C@H]2[C@@H]3C=C(C)C4=CC(=O)CC[C@@H]4[C@H]3CC[C@@]21C [Nomegestrol acetate]	1.03 (inactive)
Cc1ccccc1N1C(=O)c2cc(S(N)(=O)=O)c(Cl)cc2NC1C (stereo not drawn) [Metolazone]	0.984 (inactive)
CCCOc1ccc(C(=O)OCCN(CC)CC)cc1N [Proparacaine hydrochloride]	1.02 (inactive)
CN(N=O)C(=O)N[C@H]1C(O)O[C@H](CO)[C@@H](O)[C@@H]1O (mixture of isomers) [Streptozotocin]	0.0254 (active)
CC(C[N+](C)(C)C)OC(N)=O (stereo not drawn) [Bethanechol chloride]	1.01 (inactive)
CN(C)CCOC(c1ccccc1)c1ccccc1.Cn1c(=O)c2[nH]c(Cl)nc2n(C)c1=O [Dimenhydrinate]	0.984 (inactive)
CC(=O)OCC(=O)[C@@]12N=C(C)O[C@@H]1C[C@H]1[C@@H]3CCC4=CC(=O)C=C[C@]4(C)[C@H]3[C@@H](O)C[C@@]12C [Deflazacort]	0.992 (inactive)
C[C@H](CCC(=O)O)[C@H]1CC[C@H]2[C@@H]3[C@@H](O)C[C@@H]4C[C@H](O)CC[C@]4(C)[C@H]3CC[C@]12C [Urosiol]	1.02 (inactive)
CCc1c2c(nc3ccc(OC(=O)N4CCC(N5CCCCC5)CC4)cc13)-c1cc3c(c(=O)n1C2)COC(=O)[C@]3(O)CC [Irinotecan hydrochloride trihydrate]	1.01 (inactive)
Cc1ccc(S(=O)(=O)NC(=O)NN2CC3CCCC3C2)cc1 (stereo not drawn) [Gliclazide]	1.04 (inactive)
CC(C(=O)O)c1ccc2c(c1)Cc1cccnc1O2 (stereo not drawn) [Pranoprofen]	0.976 (inactive)
CC(=O)OCC(=O)[C@@]1(OC(C)=O)[C@@H](C)C[C@H]2[C@@H]3C[C@H](F)C4=CC(=O)C=C[C@]4(C)[C@@]3(F)[C@@H](O)C[C@@]21C [Diflorasone Diacetate]	0.977 (inactive)
COc1ccc2c3c1O[C@H]1C[C@@H](O)C=C[C@@]31CCN(C)C2 [Galanthamine hydrobromide]	0.95 (inactive)
CCN1CCCC1CNC(=O)c1cc(S(N)(=O)=O)ccc1OC (stereo not drawn) [Sulpiride]	1 (inactive)
NS(=O)(=O)c1cc2c(cc1Cl)NC(CC1CCCC1)NS2(=O)=O (stereo not drawn) [Cyclopenthiazide]	0.972 (inactive)
CN1CCN(C(c2ccccc2)c2ccc(Cl)cc2)CC1 (stereo not drawn) [Chlorcyclizine hydrochloride]	0.993 (inactive)
